# “And” between values parts separate entries of the source, which are not always exact repeats. Identical values can stand only once. Results filed as inconclusive are left out. A number with no mark means an inactive call. Calls come from the whole dose curve; as a rule, active = well fitted curve in the direction sought with a large enough effect; inconclusive = small, poorly fitted or top-dose-only effect, or another doubt; inactive = no such curve, though single readings can be large or run the other way.
# Assay: qHTS Assay for Identifying Gametocytocidal Compounds (AID 743244);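 note: actives lower the fluorescent signal which means gametocytes are killed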
# Conditions: P. falciparum 3D7 stage III-V gametocytes, alamarBlue, 72 h; max response: hits give low values
# Procedure, shortened: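 Stage III-V P. falciparum 3D7 gametocytes, 20,000 per well, were exposed to compounds for 72 h at 37C, 5% CO2. AlamarBlue was then added for 24 h and viability was read as fluorescence at Ex 525/Em 598 nm.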
# % is set by controls: 0 for no effect and ±100 for the full control effect.
row,Compound,max response
1,Cc1cc2nc3c(=O)[nH]c(=O)nc-3n(C[C@H](O)[C@H](O)[C@H](O)COP(=O)(O)OP(=O)(O)OC[C@H]3O[C@@H](n4cnc5c(N)ncnc54)[C@H](O)[C@@H]3O)c2cc1C,-3.17%
2,C=CC[N@@+]12CC[C@@]34c5ccccc5N5/C=C6/[C@H]7C[C@H]8[C@@]9(CC[N@@+]8(CC=C)C/C7=C/CO)c7ccccc7N(/C=C(/[C@@H](C[C@@H]31)/C(=C\CO)C2)[C@H]54)[C@@H]69,4.55%
3,O[C@@H]([C@H](O)[C@H](O)CBr)[C@H](O)CBr,-5.26%
4,NC(=O)CC[C@@H]1NC(=O)[C@H](Cc2ccccc2)NC(=O)[C@H](Cc2ccc(O)cc2)NC(=O)[C@@H](N)CSSC[C@@H](C(=O)N2CCC[C@H]2C(=O)N[C@@H](CCCN=C(N)N)C(=O)NCC(N)=O)NC(=O)[C@H](CC(N)=O)NC1=O,-1.4% and -14.5%
5,CN(C)CCOc1ccc(/C(=C(/CCCl)c2ccccc2)c2ccccc2)cc1,7.93%
6,OCCCNc1ccccc1,-7.9%
7,O=C(O)COc1ccc(CCNS(=O)(=O)c2ccccc2)s1,-5.07%
8,CNCC(=O)N[C@@H](CCCN=C(N)N)C(=O)N[C@H](C(=O)N[C@@H](Cc1ccc(O)cc1)C(=O)N[C@H](C(=O)N[C@@H](Cc1cnc[nH]1)C(=O)N1CCC[C@H]1C(=O)N[C@@H](C)C(=O)O)C(C)C)C(C)C,5.17%
9,CC(O)[C@H]1CC[C@H]2[C@@H]3CC[C@@H]4C[C@@H](O)CC[C@]4(C)[C@H]3CC[C@]12C (some centres undefined),4.2%

# Source: PubChem BioAssay (NCATS)
